Assay results: PubChem BioAssay (NCI)
About 79,000 compounds went through this panel and 15% of them were active in at least one assay; those are over-represented in the sample as a whole. No stated cut-off is given here; in the data, active means growth inhibition above about 70%; inactive means the rest.

Experiments:
[1] = NCI Yeast Anticancer Drug Screen. Data for the rad50 strain (AID 155);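 further: 0% = growth of vehicle-only cultures of the same strain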; conditions: S. cerevisiae rad50 strain growth inhibition; at 50.0 µM; active compounds read high
Outline: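 Genetically altered yeast (DNA repair pathway); compound treatment; growth inhibition vs vehicle ctrl.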

[2] = NCI Yeast Anticancer Drug Screen. Data for the mec2-1 strain (AID 157); conditions: S. cerevisiae mec2-1 strain, at 50.0 µM, active compounds read high
Outline: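 Cells of the genetically defined mec2-1 yeast strain are incubated with test compound. Inhibition of growth is calculated against vehicle-treated controls.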

[3] = NCI Yeast Anticancer Drug Screen. Data for the sgs1 mgt1 strain (AID 161);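 further: 0% = growth of cultures given vehicle only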; conditions: S. cerevisiae sgs1 mgt1 strain, at 50.0 µM, active compounds read high
Outline: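 Genetically altered yeast, compound exposure, growth inhibition relative to vehicle.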

[4] = NCI Yeast Anticancer Drug Screen. Data for the cln2 rad14 strain (AID 165);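 further: 0% = growth equal to vehicle treated cultures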; conditions: S. cerevisiae cln2 rad14 strain, at 50.0 µM, active compounds read high
Outline: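 The screen exposed genetically defined yeast (cln2 rad14) to test compounds and scored growth inhibition relative to vehicle-treated controls.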

[5] = NCI Yeast Anticancer Drug Screen. Data for the bub3 strain (AID 167); conditions: S. cerevisiae bub3 mutant strain, at 50.0 µM, active compounds read high
Outline: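 Yeast carrying a defined mutation is treated with each compound, and growth is compared with that of vehicle-exposed cells to give inhibition.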

[6] = NCI Yeast Anticancer Drug Screen. Data for the mlh1 rad18 strain (AID 175); conditions: S. cerevisiae mlh1 rad18 strain growth inhibition; at 50.0 µM; active compounds read high
Outline: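 Compound-treated yeast growth, normalised to vehicle controls. Strain bears defined DNA repair mutations.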

Measured: growth inhibition

O=C(N/N=C\c1ccc(Cl)cc1)c1ccccc1
inactive: [1] 8% | [2] 6.9% | [3] -0.1% | [4] 4.45% | [5] 7.05% | [6] -4.55%

O=C(Nc1ccc(C(=O)O)cc1)OCc1ccccc1
inactive: [1] 1.65% | [2] 8.75% | [3] 15.5% | [4] -36% | [5] 2.5% | [6] -7.7%

CCC(=O)OCCC(C)C
inactive: [1] 35.4% | [2] 12.2% | [3] 6.85% | [4] -22.1% | [5] 19.9% | [6] 17.4%

O=C(O)C(=O)O.[NH-]CC(O)CN(CC(O)CO)c1ccccc1.[Pt+2] (stereo unspecified)
inactive: [1] 23.2% | [2] 1.35% | [3] 6.85% | [4] 21.7% | [5] -1.45% | [6] 11.1%

COc1ccc(/C=C2\N=C(N3CCOCC3)NC2=O)cc1
inactive: [1] -4.15% | [2] 7.25% | [3] 10.4% | [4] -13.8% | [5] -3.4% | [6] -43.8%

CN(C)c1ccc(S(=O)(=O)c2ccc3nc(N)nc(N)c3c2)cc1
inactive: [1] 29.2% | [2] 16.2% | [3] 5.45% | [4] -26.5% | [5] -5.9% | [6] 3.85%

CC(=N/Nc1ccc([N+](=O)[O-])cc1[N+](=O)[O-])/C(C)=C/C1C=CCCC1(C)C (stereo unspecified)
inactive: [1] 21.2% | [2] -2.75% | [3] 8.5% | [4] 3% | [5] 16.1% | [6] 6.65%

CC(=O)/C(C(=N)C(=O)c1ccccc1)=C(\C)O
inactive: [1] -12.1% | [2] 22.5% | [3] 3.5% | [4] -16.6% | [5] 4.3% | [6] 0.25%

O=[N+]([O-])c1cccc(CC(=S)N2CCOCC2)c1
inactive: [1] 14.4% | [2] -3.8% | [3] -8.9% | [4] -39.8% | [5] -2.3% | [6] 6.6%

C[N+]1(C)C/C(=C\c2ccc(O)cc2)C(=O)/C(=C/c2ccc(O)cc2)C1
inactive: [1] -0.75% | [2] -16.3% | [3] 4.05% | [4] -6% | [5] -9.75% | [6] -14.2%

CCOC(=O)c1c(N)n(-c2ccccc2)c(=O)n(-c2ccccc2)c1=O
inactive: [1] -8.85% | [2] -5.3% | [3] -30.9% | [4] 19.4% | [5] -31.8% | [6] -34%

Cc1ccc(C(=O)N2CCCCC2)cc1N=NN(C)C
inactive: [1] 0.05% | [2] -25.5% | [3] -25.6% | [4] 14.3% | [5] -17.6% | [6] -21.1%

C#CCNC(=O)CCC(N)C(=O)O (stereo unspecified)
inactive: [1] -0.1% | [2] -15.2% | [3] -14.8% | [4] 3.05% | [5] -11.8% | [6] 2.65%

CC(C)(C)OC(=O)NC(CSSCC(NC(=O)OC(C)(C)C)C(=O)O)C(=O)O (stereo unspecified)
inactive: [1] -7.05% | [2] -10.2% | [3] -10.7% | [4] -3.45% | [5] -5.7% | [6] -6.4%

CC1=CC(=O)OC(=O)/C1=C/c1ccc(N(C)C)cc1
inactive: [1] -11.2% | [2] 33.8% | [3] -7.65% | [4] 19.7% | [5] 23% | [6] -9.4%

CC(C)CCC[C@@H](C)[C@H]1CC[C@@]2(C)C3=C(C(=O)C[C@]12C)[C@@]1(C)CC[C@H](O)C(C)(C)[C@@H]1CC3=O
inactive: [1] 8.5% | [2] -16.7% | [3] 17.1% | [4] -40.6% | [5] 6.1% | [6] 10.3%

COc1ccc(CC(=O)OCC2CCCO2)cc1OC (stereo unspecified)
inactive: [1] -8.5% | [2] -1.25% | [3] 9.9% | [4] -20.6% | [5] 5.6% | [6] 4%

CC1=NN(C(=O)CC(=O)Nc2ccccc2C)C(=O)C1N=Nc1ccc(S(=O)(=O)c2ccc(N=NC3C(=O)N(C(=O)CC(=O)Nc4ccccc4C)N=C3C)cc2)cc1 (stereo unspecified)
inactive: [1] 41.6% | [2] 14.5% | [3] -2.25% | [4] 2.45% | [5] -8.75% | [6] 1.35%

O=c1oc2ccccc2c(O)c1C(c1ccc2c(c1)OCO2)N1CCOCC1 (stereo unspecified)
inactive: [1] 23.2% | [2] 25.2% | [3] 8.5% | [4] 25.7% | [5] 1.8% | [6] 19.1%

COc1nc2c(c(=O)n1C)N(C(C)=O)C1C(N2)OCC(OC(C)=O)C1OC(C)=O (stereo unspecified)
inactive: [1] -13.4% | [2] 8.65% | [3] -2.55% | [4] 5.45% | [5] -7.6% | [6] -32.1%

CSc1ccc(Nc2ncnc(N)n2)cc1
inactive: [1] 19.9% | [2] 5.6% | [3] 8.6% | [4] -1.4% | [5] 8.8% | [6] 14.6%

COc1ccc(NC(=O)CCC2=CC(=O)CC(c3ccccc3)O2)cc1 (stereo unspecified)
inactive: [1] 2.9% | [2] 9.65% | [3] 2.35% | [4] 25.3% | [5] -8.45% | [6] -5.05%

ClCc1c(Cl)c(Cl)c(CCl)c(Cl)c1Cl
inactive: [1] 2.75% | [2] -10.9% | [3] 3.1% | [4] 20.6% | [5] 12.6% | [6] -10.1%

C/C(CC(=O)Nc1ccc(NC(=O)/C(C)=N/NS(=O)(=O)c2ccc(C)cc2)cc1)=N\NS(=O)(=O)c1ccc(C)cc1
inactive: [1] 16.2% | [2] 2.95% | [3] -12.8% | [4] -6.35% | [5] -0.9% | [6] 27.1%

CCN(CC)C(=O)CS(=O)(=O)c1ccc(N)cc1
inactive: [1] 3.55% | [2] -8.5% | [3] 2% | [4] 23.9% | [5] 7.35% | [6] 14.7%

N#CC(C(=N/O)/C(=N\O)C(C#N)c1ccccc1)c1ccccc1 (stereo unspecified)
inactive: [1] -3.35% | [2] -11.1% | [3] 2.55% | [4] -4% | [5] -5.75% | [6] 25.1%

O=S1(=O)NC2CCC3NS(=O)(=O)NC4CCC(N1)N4S(=O)(=O)N23 (stereo unspecified)
inactive: [1] -3.75% | [2] -17.4% | [3] -4.1% | [4] 6.6% | [5] -0.55% | [6] -8.25%

CC1(C)C=Cc2c(cc(O)c3c(=O)c4cc(Cl)ccc4[nH]c23)O1
inactive: [1] -14.2% | [2] -42.4% | [3] -14.8% | [4] -18.1% | [5] -15% | [6] -12.1%

O=c1c2ccccc2nc(-c2ccccc2Cl)n1NCC1(O)OCC(O)C(O)C1O (stereo unspecified)
inactive: [1] 12% | [2] 5.2% | [3] 16.6% | [4] -13.2% | [5] -1.2% | [6] 3.25%

COc1ccc2nc3cc(Cl)ccc3c(NCCCNCCCNc3c4ccc(Cl)cc4nc4ccc(OC)cc34)c2c1
inactive: [1] -10.3% | [2] -16.5% | [3] -9.1% | [4] 3.5% | [5] -6% | [6] -23.1%

C/C(=N\OC(=O)c1c(-c2c(Cl)cccc2Cl)noc1C)c1ccccc1O
inactive: [1] 1.5% | [2] -23.4% | [3] -1.6% | [4] 12.2% | [5] -21.9% | [6] -4.75%

O=[N+]([O-])c1ccc(C2NC(c3ccccc3)c3c(ccc4ccccc34)O2)cc1 (stereo unspecified)
inactive: [1] 41% | [2] 2.75% | [3] 23.8% | [4] -1.35% | [5] -0.25% | [6] 4.3%

Clc1ccc(C(Cl)(Cl)C(Cl)(Cl)Cl)cc1
inactive: [1] 6.65% | [2] 40.4% | [3] -2.15% | [4] -61.2% | [5] 40% | [6] 44.1%

CC(C)(C)C1CCC(C2CC(C(C)(C)C)CCC2=O)CC1 (stereo unspecified)
inactive: [1] 2.75% | [2] -8% | [3] 1.65% | [4] 5.15% | [5] 5.7% | [6] 27.8%

O=C(CSc1nc2ccccc2c2ccccc12)c1ccccc1
inactive: [1] 9.25% | [2] -42.5% | [3] -4.4% | [4] -52% | [5] -42.8% | [6] 12.8%

COC1OCC(O)C(O)C1OC (stereo unspecified)
inactive: [1] -11% | [2] -13.4% | [3] -16.2% | [4] -25.1% | [5] -8.55% | [6] -19.1%

CCCOc1cncc(C)n1
inactive: [1] 8% | [2] 19.1% | [3] -3.75% | [4] -3.85% | [5] 13.6% | [6] 9.95%

CC(C)(NC(=O)c1cc(Cl)c2ccccc2c1O)C(=O)O
inactive: [1] 4.4% | [2] 2.8% | [3] 27.7% | [4] 22.9% | [5] 8.6% | [6] 17.7%

CCOC(=O)c1ccccc1OC(=O)Oc1ccccc1C(=O)OCC
inactive: [1] 17.9% | [2] 10.2% | [3] -5.25% | [4] -23.1% | [5] -5.55% | [6] 33.9%

c1ccc(Cc2[nH]nc(-c3n[nH]c(Cc4ccccc4)c3-c3ccccc3)c2-c2ccccc2)cc1
inactive: [1] -28.8% | [2] 18.1% | [3] -9.65% | [4] -8.35% | [5] -20.6% | [6] 8.4%

CC1(C)NC(=S)N(O)C1(C)C
inactive: [1] 0.1% | [2] -5.65% | [3] -19.8% | [4] -11.9% | [5] 10.8% | [6] -4.8%
